Assay outcomes as filed in PubChem BioAssay.
This is a sample that favours compounds with a hit; in the whole collection about 8% have one here.
KB-3-1 tox – KB-3-1 parental cell cytotoxicity; KB-3-1 viability, CellTiter-Glo ATP luminescence, 72 h; Potency, µM (doses to about 46.1 µM), most hits filed as cytotoxic; 1.4% of 400,000 active; AID 1347075; further: on the % scale 0 is the no-effect control and ±100 the full control effect; nearly all actives have a fitted effect of over 60% in size
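72 h, 37 °C compound treatment of KB-3-1 parental cells; CellTiter-Glo added, 10 min, luminescence read. Data corrected against DMSO-only plates and normalized before curve fitting.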
HT1080 IDH1KD tx – kills HT-1080 cells with IDH1 knockdown; 2% of 360,000 active; AID 686971; Potency, µM (doses to about 46.1 µM), for inactives: at the highest dose activity, negative = toxicity, actives largely listed as cytotoxic; HT-1080 IDH1 knockdown viability, ATP luminescence, 48 h;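 further: 0% = DMSO wells and -100% = cell-free medium wells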
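% activity derives from luminescence (CellTiter-Glo), normalised to DMSO and no-cell wells. HT-1080-IDH1KD cells, 750/well, had 48 h compound exposure at 37 °C.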
HT1080NT lethal – kills 2HG-producing HT-1080-NT fibrosarcoma cells | HT-1080-NT fibrosarcoma viability, CellTiter-Glo ATP luminescence, 48 h | Potency, µM (series often up to 46.1 µM), without a hit: top-dose activity, negative = less viability, actives largely listed as cytotoxic | 1.6% of 360,000 active | AID 686970;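 further: NT is the 2HG producing partner of a matched IDH1 knockdown line; 0% = DMSO-treated cells and -100% = media-only wells without cells; nearly all actives have a fitted effect of over 55% in size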
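A 48-hour cytotoxicity screen used HT-1080-NT cells plated 2 hours before compound delivery. ATP-based CellTiter-Glo luminescence measured viability, normalized to DMSO and no-cell controls.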
SW480 rereplic – inducers of DNA re-replication in SW480 colon cancer cells; SW480 DNA re-replication, Hoechst DNA content imaging, 48 h; Potency, µM (titrated, usually from 46.1 µM), for the others: top-dose re-replication activation, most hits filed as activators; 1.8% of 340,000 active; AID 624297; further: % of control where 0% means no effect; nearly all actives have a fitted effect of over 55% in size
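DNA re-replication was detected as more nuclei of elevated Hoechst intensity after 48 hr exposure to compound (23 nL pinned per well of 250 cells).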
KB-V1 MDR tox – kills drug-selected multidrug resistant KB-V1 cells; 3.4% of 400,000 active; Potency, µM (top dose mostly 46.1 µM), usual class: cytotoxic; KB-V1 MDR cells viability, CellTiter-Glo, 72 h; AID 1347076; further: on the % scale 0 is the no-effect control and ±100 the full control effect; nearly all actives have a fitted effect of over 60% in size
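Cytotoxicity toward P-gp-expressing KB-V1 cells was determined as loss of CellTiter-Glo luminescence after 72 h at 37 degrees C. Compounds were tested in quantitative HTS format across a concentration range, with curves fitted to normalized data.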
MCF10A rerep – inducers of DNA re-replication in MCF 10A breast cells. MCF 10A DNA re-replication, Hoechst nuclear intensity, 48 h. Potency, µM (doses to about 46.1 µM), for the others: top-dose activity, positive = re-replication, hits mostly activators. 2.9% of 350,000 active. AID 624296; further: % of control where 0% means no effect; nearly all actives have a fitted effect of over 50% in size
* marks the source's active call; other numbers are inactive results; i = inactive; ? = inconclusive; · = no result shown. The call rests on the fitted dose curve; in most records, active means well fitted curve in the direction sought with a large enough effect; inconclusive means small, poorly fitted or top-dose-only effect, or another doubt; inactive means no such curve, though single readings can be large; an effect the other way counts as inactive or inconclusive. Potency means the concentration at half of the fitted maximal effect.

SMILES	KB-3-1 tox	HT1080 IDH1KD tx	HT1080NT lethal	SW480 rereplic	KB-V1 MDR tox	MCF10A rerep
CCOC(=O)c1sc(NC(=O)c2cccc(S(=O)(=O)N3c4ccccc4CC3C)c2)cc1C (stereo not drawn)	i	?	-27.0%	?	i	8.2µM*
Cc1c(C(=O)OCCOC(C)C)[nH]c2c1C(=O)CC(c1ccco1)C2 (stereo not drawn)	0.517µM*	0.326µM*	0.411µM*	1.46µM*	0.461µM*	?
Cc1ccc2cc(CN(Cc3ccco3)C(=S)NCC3CCCO3)c(=O)[nH]c2c1C (stereo not drawn)	i	6.8%	5.0%	-4.1%	4.11µM*	?
COc1cc2c(cc1OC)C1(NCC2)C(=O)Nc2ccccc21 (stereo not drawn)	i	-21.3%	2.5%	-1.2%	i	-2.0%
COc1ccccc1NC(=O)CSc1nc2ccccc2c(=O)n1CCC(=O)NC1CCCCC1	i	·	·	·	i	·
Cc1ccc(NC(=O)C2CCN(c3nc4ccccc4[nH]3)CC2)c(C)c1	i	·	·	·	i	·
CSc1nsc(/C=C/Nc2cccc(Cl)c2)c1C#N	i	-8.0%	-2.1%	18.7%	i	9.2µM*
CCOC(=O)C1CCCN(C(=O)Cc2ccc(OC)c(OC)c2)C1 (stereo not drawn)	i	-1.3%	-2.3%	-2.3%	i	0.2%
CC(=O)C1=C(O)C(=O)N(c2ccc(Br)cn2)C1c1ccc(Br)cc1 (stereo not drawn)	3.66µM*	?	?	?	?	?
O=C(C[n+]1c2ccccc2cc2ccccc21)c1ccc(F)cc1	?	·	·	·	i	·
COc1ccc(-n2ncc(C(=O)N3CCN(Cc4ccccc4)CC3)c2C2CCN(C(=O)OC(C)(C)C)CC2)cc1	i	·	·	·	i	·
CC(C)(C)c1ccc(Cn2c(=N)n(CC(O)c3ccco3)c3ccccc32)cc1 (stereo not drawn)	?	20.6µM*	23.1µM*	?	?	?
CC(C)CCNC(=O)C1CCC(Cn2c(=O)c3sccc3n(CC(=O)NC(C)C)c2=O)CC1 (stereo not drawn)	i	·	·	·	i	·
Cc1ccc(S(=O)(=O)n2nc(C)c(S(=O)(=O)N3CCC(C)CC3)c2C)cc1	i	·	·	·	i	·
Cc1ccc(Cl)cc1NC(=O)CN1C=NS(=O)(=O)c2ccccc21	i	·	·	·	?	·
CN(C1=C(NC(=O)c2ccccc2)C(=O)c2ccccc2C1=O)C1CCS(=O)(=O)C1 (stereo not drawn)	?	-24.3%	?	?	?	23.1µM*
CCNC(=S)NCc1ccc(OC)c(OC)c1	i	17.4%	10.1%	-5.6%	i	-0.6%
CC(NC(=O)CSc1nc(C2CC2)n(-c2ccccc2)n1)c1ccco1 (stereo not drawn)	i	2.7%	0.4%	-2.9%	13µM*	6.4%
COc1ccc(C2CC(=O)c3cnn(-c4nc(C)cc(C)n4)c3C2)cc1 (stereo not drawn)	i	?	?	?	?	0.82µM*
COc1cccc(C2c3cc4c(cc3OC(NNC(N)=O)C2C)OCO4)c1O (stereo not drawn)	1.46µM*	6.51µM*	4.61µM*	8.2µM*	4.61µM*	3.26µM*
COc1ccccc1C(CCNS(=O)(=O)c1ccc(C)cc1)c1ccco1 (stereo not drawn)	i	1.0%	-5.6%	-110.3%	?	13µM*
COc1ccc(CCn2c(N)c(C#N)c3nc4ccccc4nc32)cc1OC	i	-8.5%	-12.1%	?	?	?
COc1ccc(NC(=O)c2ccc3ccccc3c2)cc1NS(=O)(=O)c1ccc(F)cc1	i	6.2%	7.4%	-2.2%	20.6µM*	9.0%
Cc1ccc(OCCCC(=O)Nc2sc3c(c2C(N)=O)CCC(C)C3)cc1 (stereo not drawn)	i	·	·	·	i	·
Cc1cc(-n2cnc3c(=O)[nH]cnc32)ccc1N	i	13.4%	6.8%	0.3%	i	2.7%
Nc1cccc2cccnc12	i	·	·	·	i	·
